KCNH2 3.1 block – blocks the human KCNH2 3.1 channel isoform | activity change, % (tested at about 1.8 µM) | U2OS KCNH2 3.1, thallium flux FluxOr; active compounds read low | hit rate 0.95% among 340,000;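 active = maximum activity change below -70%; inconclusive = maximum activity change from -70% to -50%; inactive = maximum activity change above -50%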;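 note: thallium influx rate constant from kinetic fluorescence after stimulation buffer; % is set by controls: 0 for no effect and ±100 for the full control effect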
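Normalized rate constant (relative to positive and negative DMSO controls) derived from a 2 min kinetic fluorescence read after stimulation; U2OS cells expressing the 3.1 isoform via virus at 1.77 x 10^8 /mL.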
KB-V1 cytotox – kills drug-selected multidrug resistant KB-V1 cells | KB-V1 MDR cells viability, CellTiter-Glo, 72 h | Potency, µM (highest dose often 46.1 µM), hits mostly cytotoxic | hit rate 3.4% among 400,000 | AID 1347076; note: potency is the fitted concentration of half-maximal effect; % is set by controls: 0 for no effect and ±100 for the full control effect; nearly all actives have a fitted effect of over 60% in size
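Cytotoxicity via CellTiter-Glo luminescence after 72 h compound exposure at 37 degrees C. Cells: drug-selected KB-V1 line, DMEM phenol-red free plus 10% FBS. Compounds tested at multiple concentrations; normalized data fitted to concentration-effect curves.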
KB-3-1 tox – kills parental KB-3-1 adenocarcinoma cells. AID 1347075. KB-3-1 viability, CellTiter-Glo ATP luminescence, 72 h. Potency, µM (top dose mostly 46.1 µM), usual class: cytotoxic. hit rate 1.4% among 400,000; note: potency is the fitted concentration of half-maximal effect; % is set by controls: 0 for no effect and ±100 for the full control effect; nearly all actives have a fitted effect of over 60% in size
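Cells are dispensed, compounds pinned in, plates held at 37 °C for 72 h, then CellTiter-Glo is added and luminescence read after 10 minutes. Cell line: parental KB-3-1 in phenol-red-free DMEM, 10% FBS.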
MCF10A rereplic – inducers of DNA re-replication in MCF 10A breast cells; Potency, µM (titrated, usually from 46.1 µM), for inactives: at the top dose activity, positive = re-replication, usual class: activators; AID 624296; hit rate 2.9% among 350,000; MCF 10A DNA re-replication, Hoechst nuclear intensity, 48 h; note: potency is the fitted concentration of half-maximal effect; % of control where 0% means no effect; nearly all actives have a fitted effect of over 50% in size
SW480 rerep – DNA re-replication induction in SW480 cells | SW480 DNA re-replication, Hoechst DNA content imaging, 48 h | Potency, µM (titrated, usually from 46.1 µM), without a hit: at the highest dose re-replication activation, most hits filed as activators | hit rate 1.8% among 340,000 | AID 624297; note: potency is the fitted concentration of half-maximal effect; % of control where 0% means no effect; nearly all actives have a fitted effect of over 55% in size
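250 cells/well; 23 nL cpd via pin tool; 48 hr, 37 C, 5% CO2; Hoechst 40 min; imager read of total nuclear intensity, ex 405/em 500-530 nm.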
hERG WT inh – KCNH2 (human, wildtype) channel inhibition | U2OS, BacMam KCNH2, thallium flux FluxOr; active compounds read low | activity change, % at 1.84 µM | hit rate 0.37% among 340,000 | AID 720551;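 active = maximum activity change below -70%; inconclusive = maximum activity change between -70% and -50%; inactive = maximum activity change above -50%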; note: % is set by controls: 0 for no effect and ±100 for the full control effect
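U2OS cells were transduced with wild-type KCNH2 virus (2.03 x 10^8 / mL) for 4 h at room temperature, then cultured overnight at 37 C. Thallium flux was read with FluxOr dye. Rate constants were normalized to DMSO controls.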
Starred values were filed as active, the others as inactive; i = inactive; ? = inconclusive; . = no result given; [ ] = remark or other dose. An excerpt weighted towards active compounds, which were near 7.6% of everything screened. Unless noted, calls come from the whole dose curve; as a rule, active = well fitted curve in the direction sought with a large enough effect; inconclusive = small, poorly fitted or top-dose-only effect, or another doubt; inactive = no such curve, though single readings can be large; an effect the other way counts as inactive or inconclusive.

SMILES | KCNH2 3.1 block | KB-V1 cytotox | KB-3-1 tox | MCF10A rereplic | SW480 rerep | hERG WT inh
CCOC(=O)c1c(C)[nH]c(C(=O)OCC(=O)Nc2sccc2C(N)=O)c1C | 6.3 | ? | i | 20.6µM* | ? | 2.7
COC(=O)C(CC(C)C)NC(=O)c1cccs1 (configuration not stated) | 11.2 | i | i | -2.3% | -3.0% | -0.2
COc1ccccc1N/C(N)=N/c1nc(C)cc(C)n1 | -16.2 | i | i | ? | -21.2% | 30.9
CNC(=O)c1cc(S(=O)(=O)Nc2ccc(C)cc2C)ccc1C | 18.1 | i | i | 9.5% | -4.9% | -17.9
COc1ccc(-n2c(=S)[nH]c3cc(C(=O)NCc4cccnc4)ccc3c2=O)cc1 | -1.4 | i | i | 1.9% | ? | 1.1
Cc1cccc(N2CCN(C(=O)C3CCCN(S(=O)(=O)c4ccc5c(c4)oc(=O)n5C)C3)CC2)c1C (configuration not stated) | . | i | 7.31µM* | . | . | .
Cc1nnc2c(N3CCN(c4ccccc4F)CC3)nc3ccccc3n12 | . | i | i | . | . | .
N#Cc1ccc(-c2csc(NC(=O)/C=C/c3cccs3)n2)cc1 | -22.3 | i | i | ? | -89.6% | -3.8
O=C(Nc1ccncc1)c1ccc(Cl)c(S(=O)(=O)N2CCCCC2)c1 | -4.0 | ? | ? | 13µM* | -19.5% | 0.6
CC(=O)c1ccc2c(c1)N(Cc1ccccc1)C(=O)C(C)S2 (configuration not stated) | . | i | i | . | . | .
Cc1cccc(NC(=O)c2cc(=O)c3ccccc3o2)n1 | 8.5 | i | i | 90.7%[0.0737 µM] | 2.91µM* | -5.5
COc1cc(NC(=O)NCCN2CCN(c3ccc(Cl)cc3)CC2)ccc1C | -81.5* | ? | ? | ? | ? | -38.2
Cc1sc2ncnc(N3CCC(C(=O)Nc4nc(-c5cccs5)cs4)CC3)c2c1C | -35.4 | 5.17µM* | ? | ? | 12.2% | 0.7
COc1cccc(CN(C)C(=O)Cc2ccc(OC)c(S(=O)(=O)N3CCOCC3)c2)c1 | -6.9 | i | i | -11.9% | -10.5% | -0.2
CCc1cc(=O)oc2c3c(cc(OCC(=O)NCc4cccnc4)c12)OC(C)(C)CC3 | 2.1 | ? | i | -36.7% | 0.7% | -7.1
O=C1C(Nc2ccccc2)=C(NS(=O)(=O)c2ccccc2)C(=O)c2ccccc21 | 4.7 | ? | i | -2.2% | -1.2% | 1.1
Cc1cc(Nc2cccc(Cl)c2)c2ccccc2n1 | -3.7 | ? | i | 14.1% | -4.8% | 4.5
COc1ccc(CNC(=O)C2(C)Cc3c(-c4cccc(NC(C)=O)c4)ccnc3O2)cc1OC (configuration not stated) | . | i | i | . | . | .
O=S(=O)(NCC(Nc1ccc(Cl)cc1)c1ccccc1)c1ccc(Cl)cc1 (configuration not stated) | 3.5 | ? | ? | 3.26µM* | ? | -10.0
Cc1ccc(C(=O)CSc2nnc(-c3cccnc3)n2N)cc1 | -0.7 | 7.31µM* | ? | ? | ? | -8.0
Oc1cccc2ccc[n+](CC(O)CBr)c12 (configuration not stated) | . | i | i | . | . | .
COc1nc(N(c2ccccc2)c2ccccc2)nc(-n2ccnc2)n1 | -6.7 | ? | i | 16.4µM* | -4.7% | 3.7
Cc1oc2ccc(OS(C)(=O)=O)cc2c1C(=O)OC(C)C | -5.3 | 13µM* | i | -11.4% | 0.6% | -11.2
COc1ccc(-c2nnc3n2N=C(C)CS3)cc1 | -2.0 | i | i | 1.3% | -5.7% | -2.5
CCN(CC(=O)Nc1ccc(OC)cc1)C(=O)Cc1ccc(OC)c(S(=O)(=O)N2CCOCC2)c1 | 2.6 | i | i | 2.6% | -10.3% | -10.3
SMILES | KCNH2 3.1 block | KB-V1 cytotox | KB-3-1 tox | MCF10A rereplic | SW480 rerep | hERG WT inh
Cc1cc2nc(NC(=O)C3(C)CCN(C)C3)[nH]c2cc1C (configuration not stated) | . | i | i | . | . | .
COc1ccc(C(=O)Nc2ccccc2N2CCOCC2)cc1Br | -8.6 | i | i | -13.2% | -2.4%[9.22 µM] | -30.1
c1ccc(Cc2noc(CN3CCN(C4CCc5ccccc5C4)CC3)n2)cc1 (configuration not stated) | -126.9* | ? | i | -1.6% | -2.4% | 33.6
O=C(Nc1ccc(C(=O)N2CCCC2)cc1)c1ccccc1F | -3.2 | i | ? | -16.8% | -4.1% | -0.4
Cc1oncc1-c1csc(-c2ccccc2Cl)n1 | 4.7 | 13µM* | ? | -4.1% | i[1.84 µM] | 1.7
COc1ccc(C)cc1NC(=O)c1cc(S(=O)(=O)N2CCc3ccccc3C2)ccc1F | . | i | ? | . | . | .
Cc1cc(N/N=C/c2ccc(Cl)cc2Cl)nc(NCc2ccccc2)n1 | ? | 8.2µM* | i | ? | ? | -0.5
CCC(=O)N1CCN(c2ccc(OC)cc2[N+](=O)[O-])CC1 | 20.2 | i | i | 0.4% | -2.8% | -1.4
Cn1c(=O)oc2cc(S(=O)(=O)N3CCCC(C(=O)N4CCN(c5cccc(Cl)c5)CC4)C3)ccc21 (configuration not stated) | . | i | 20.6µM* | . | . | .
CCC(=O)Nc1cccc(-c2nnc(SCC(=O)c3ccccc3)n2C)c1 | -91.2* | i | ? | 0.8% | 4.9% | -0.1
CCOC(=O)c1sc2nc(C3CC3)cc(-c3ccc(OC)cc3)c2c1N | 11.8 | i | i | 3.66µM* | 6.51µM* | -2.0
COc1ccc(/C=N/NC(=O)c2cccnc2)cc1CN1CCOCC1 | 2.2 | i | i | 0.7% | -9.5% | 1.0
O=C(N/N=C/c1ccc(O)cc1)c1[nH]c2ccc(Br)cc2c1-c1ccccc1 | 19.4 | i | 7.31µM* | ? | 7.31µM* | 0.8
CCn1cc(C(=O)NCCC(C)C)c(=O)c2cc(S(=O)(=O)N(C)C3CCCCC3)ccc21 | . | i | i | . | . | .
CCOC(=O)N1CCN(c2ncc3c(n2)CC(c2ccc(Cl)cc2)CC3=O)CC1 (configuration not stated) | . | 16.4µM* | i | . | . | .
Cc1ccc(C(=O)Nc2cccc(S(=O)(=O)N3CCCC3)c2)o1 | 10.8 | i | i | -4.8% | -20.2% | 0.2

Compound activity as filed in PubChem.
